Activity calls are given as the source filed them.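 How the source made its calls, unless noted: active means fluorescence slope higher than the sample average by over 3 SD (cut at about -0.22 in these data, passing the limit was not always enough); inactive means the rest.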
Assays:
[1] = inhibitors of TNFa-induced NFkB p65 translocation, primary screen, imaging, HUVEC, MLSMR starter and 10KST1 sets (AID 438;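 active means inhibition above 20% together with a positive visual image hit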;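 further: compound added about 3h40 before a 20 min TNFalpha stimulation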;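 on inhibition: signal is the nuclear over cytoplasmic p65 intensity ratio per well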); conditions: HUVEC TNFa-induced p65 nuclear translocation; cell count: measured here: nuclei count (cytotoxicity indicator), at 2.08 µM; inhibition: at 2 µM, stronger effect = higher value, 0% TNFa-plus-vehicle, 100% no-TNFa wells
[2] = reduction of polyQ htt aggregates in cells – imaging, exon1htt(103Q)mCFP cells, high-content imaging, primary screen (AID 483;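 active means visual image review flags a hit and inhibition of aggregation exceeds 20%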;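 further: compound exposure lasted 3 days before fixation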;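 on nuclei count: percent of the per-plate median nuclei count of sample wells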); conditions: exon1htt(103Q)mCFP cell line, aggregate imaging, at 2 µM; inhibition of aggregation: stronger effect = higher value; nuclei count: measured here: cell count, toxicity
[3] = endothelial E-selectin expression blockers – imaging, HUVEC, immunofluorescence, MLSMR starter and 10KST1 sets, primary screen (AID 487;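 active means visually confirmed hit in the image check and inhibition above 20%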;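 on inhibition: signal is fraction of cell area covered by stained E-selectin grains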;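 on nuclei count: 100% = median nuclei count of all wells on the same plate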); conditions: HUVEC TNFalpha-induced E-selectin immunofluorescence imaging, at 2 µM; inhibition: stronger effect = higher value; nuclei count: measured here: cell number, toxicity
[4] = molecular target: Voltage-gated potassium channel subunit beta-2 (Rattus norvegicus) (UniProt P62483); experiment: inhibitors of rat Kvbeta2 reductase activity – biochemical, NADPH fluorescence, primary screen (AID 622); conditions: recombinant KvBeta, 4-cyanobenzaldehyde reduction, at 10 µM, stronger effect = higher value;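 further: slope of raw intensity against log time taken from 70 to 1610 s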
Sequence of Voltage-gated potassium channel subunit beta-2 (Rattus norvegicus) (P62483 whole entry, looked up): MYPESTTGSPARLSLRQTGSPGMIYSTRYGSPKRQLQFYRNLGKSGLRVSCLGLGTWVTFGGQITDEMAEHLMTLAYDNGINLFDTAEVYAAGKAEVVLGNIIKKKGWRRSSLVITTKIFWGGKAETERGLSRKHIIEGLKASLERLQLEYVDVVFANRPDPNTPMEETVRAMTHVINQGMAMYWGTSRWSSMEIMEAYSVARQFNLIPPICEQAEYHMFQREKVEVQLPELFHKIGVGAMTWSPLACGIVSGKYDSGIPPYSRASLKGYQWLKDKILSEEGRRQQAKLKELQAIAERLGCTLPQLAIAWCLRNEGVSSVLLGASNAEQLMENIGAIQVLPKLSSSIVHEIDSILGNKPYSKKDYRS

[5] = molecular target: Voltage-gated potassium channel subunit beta-2 (Rattus norvegicus) (UniProt P62483); experiment: enhancers of rat Kvbeta2 NADPH turnover – biochemical, NADPH fluorescence, primary screen (AID 623;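 active means NADPH fluorescence slope more negative than the mean of all samples by about 3 SD, 99.7% confidence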;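 further: fluorescence intensity change per second fitted from 20 to 320 s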); conditions: Recombinant KvBeta, NADPH fluorescence decrease slope, 10 min; at 10 µM; stronger effect = lower value
[6] = molecular target: Alpha-2C adrenergic receptor (Homo sapiens) (UniProt P18825); experiment: compounds altering alpha2C-coupled GIRK flux – cell-based, HEK293 alpha2C/GIRK1/2, thallium flux, primary screen (AID 624;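 active means fluorescence slope after compound addition differing from the mean of all screened samples at 99.7% confidence, in either direction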;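 further: slope of fluorescence ratio to pre-addition baseline per second over 15 to 24 s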); conditions: thallium flux BTC fluorescence, at 10 µM, actives lie on both sides
Sequence of Alpha-2C adrenergic receptor (Homo sapiens) (P18825 whole entry, looked up): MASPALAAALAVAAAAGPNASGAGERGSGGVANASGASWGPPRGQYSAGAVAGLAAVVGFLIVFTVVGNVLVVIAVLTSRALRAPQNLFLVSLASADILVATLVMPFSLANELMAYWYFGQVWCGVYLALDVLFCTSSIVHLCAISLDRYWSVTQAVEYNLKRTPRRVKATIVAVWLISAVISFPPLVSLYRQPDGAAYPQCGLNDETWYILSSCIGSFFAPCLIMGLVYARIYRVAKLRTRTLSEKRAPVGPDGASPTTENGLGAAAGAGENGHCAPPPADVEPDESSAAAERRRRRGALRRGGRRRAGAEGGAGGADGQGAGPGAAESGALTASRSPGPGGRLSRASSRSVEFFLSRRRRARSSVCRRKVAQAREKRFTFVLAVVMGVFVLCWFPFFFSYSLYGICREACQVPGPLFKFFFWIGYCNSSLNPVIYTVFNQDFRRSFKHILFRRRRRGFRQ

[7] = blockers of RIG-like receptor reporter activation – cell-based, Sendai virus stimulus, luciferase, 10K MLSCN set, TLR/RLR signaling modifier project, primary screen (AID 602276;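 active means inhibition at or above 50% at 10 µM; inactive means inhibition below 50%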;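 further: firefly luciferase from ISG56 promoter only with Renilla not read in this screen; 0% = Sendai virus plus DMSO and 100% = medium plus DMSO without virus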); conditions: HEK293 RL24 IRF3 luciferase reporter, at 10 µM, stronger effect = higher value
[8] = TLR3 IRF3 reporter activation blockers – cell-based, poly I:C stimulus, luciferase, 10K MLSCN set, primary screen (AID 602277;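 active means inhibition of the reporter signal at or above 50%; inactive means inhibition below 50%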); conditions: HEK293-TLR3 RL24 IRF3 luciferase reporter, at 10 µM, stronger effect = higher value

SMILES | cell count [1] | inhibition [1] | inhibition of aggregation [2] | nuclei count [2] [%] | inhibition [3] | nuclei count [3] [%] | fluorescence slope [4] | NADPH fluorescence slope [5] | slope [6] | inhibition [7] | inhibition [8]
CCOC(=O)C(C)(C)Sc1nc2c(cnn2-c2ccc(Cl)cc2)c(=O)[nH]1 | 623 | -5.2% (inactive) | -10.2% (inactive) | 119 | -27.2% (inactive) | 102 | -0.59 (inactive) | -5e-05 (inactive) | 0.00733 (inactive) | 9.09% (inactive) | 16.7% (inactive)
CC(C)(C)OC(=O)N1CCCC1C(=O)N1CCc2ccccc21 (stereo not drawn) | 411 | 5.6% (inactive) | -0.3% (inactive) | 103 | -19.6% (inactive) | 104 | -0.614 (inactive) | -1.2e-06 (inactive) | 0.00514 (inactive) | 10.9% (inactive) | 33.9% (inactive)
O=C(COc1ccccc1)Nc1nc2ccccc2[nH]1 | 626 | -2.6% (inactive) | 2.7% (inactive) | 114 | 0.2% (inactive) | 119 | -0.45 (inactive) | -6.8e-05 (inactive) | 0.00605 (inactive) | -49.9% (inactive) | -93.8% (inactive)
N#Cc1ccccc1NC(=O)CSc1nnc(-c2ccccc2)n1-c1ccccc1 | 556 | -25.3% (inactive) | -20.9% (inactive) | 99.9 | -1.6% (inactive) | 83.7 | -0.603 (inactive) | -1.9e-05 (inactive) | 0.00673 (inactive) | 1.9% (inactive) | 24.8% (inactive)
CC(C)CNC(=O)C1CC(=O)OC12CCCCC2 (stereo not drawn) | 661 | -32.6% (inactive) | 4.3% (inactive) | 96.4 | -18.4% (inactive) | 107 | -0.594 (inactive) | -6.1e-05 (inactive) | 0.00558 (inactive) | 12.4% (inactive) | 19.6% (inactive)
CCn1c(SCC(=O)c2ccc(F)cc2)nnc1-c1ccoc1C | 423 | -19.4% (inactive) | -1.3% (inactive) | 78 | -50.4% (inactive) | 103 | -0.607 (inactive) | 1.4e-05 (inactive) | 0.00696 (inactive) | 6.99% (inactive) | 11.7% (inactive)
O=C(C1CCCN(S(=O)(=O)c2ccc(Br)s2)C1)N1CCCCCC1 (stereo not drawn) | 217 | -1.9% (inactive) | 5.7% (inactive) | 75.1 | 30.6% (inactive) | 31.6 | -0.378 (inactive) | -4.5e-05 (inactive) | 0.00305 (inactive) | 2.37% (inactive) | 13.4% (inactive)
CCS(=O)(=O)N1CCCC(c2nc(-c3cccc(OC)c3)no2)C1 (stereo not drawn) | 730 | -52% (inactive) | -9.9% (inactive) | 92.1 | -66.1% (inactive) | 104 | -0.535 (inactive) | 1.2e-05 (inactive) | 0.00638 (inactive) | -28.7% (inactive) | -59.2% (inactive)

Reference: PubChem BioAssay
